Laboratory results reported in PubChem BioAssay AID1619 (SRMLSC, 2009).
The campaign covered roughly 220,000 compounds. About 830 (0.38%) were called active.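 How the source made its calls: active means compound inhibiting the enzyme by more than half at any dose during confirmatory dose-response retesting; inconclusive means strong single-dose inhibitors picked by rank but not retested; inactive means the rest.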 The list is a sample of the results. Results with a measured potency or affinity are listed apart.

Molecular target: Leucine aminopeptidase (Plasmodium falciparum (isolate 3D7)) (UniProt Q8IL11)
Assay: P. falciparum M17LAP inhibitors, primary screen, biochemical, fluorogenic H-Leu-NHMec substrate, 1536-well (AID 1619);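 further: plate controls were full reaction with DMSO carrier for no effect and no enzyme background for full effect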
Details: recombinant M17LAP, H-Leu-NHMec fluorogenic kinetic assay; at 30 µM; active compounds read high

Chain of Leucine aminopeptidase (Plasmodium falciparum (isolate 3D7)) (Q8IL11 whole entry, looked up): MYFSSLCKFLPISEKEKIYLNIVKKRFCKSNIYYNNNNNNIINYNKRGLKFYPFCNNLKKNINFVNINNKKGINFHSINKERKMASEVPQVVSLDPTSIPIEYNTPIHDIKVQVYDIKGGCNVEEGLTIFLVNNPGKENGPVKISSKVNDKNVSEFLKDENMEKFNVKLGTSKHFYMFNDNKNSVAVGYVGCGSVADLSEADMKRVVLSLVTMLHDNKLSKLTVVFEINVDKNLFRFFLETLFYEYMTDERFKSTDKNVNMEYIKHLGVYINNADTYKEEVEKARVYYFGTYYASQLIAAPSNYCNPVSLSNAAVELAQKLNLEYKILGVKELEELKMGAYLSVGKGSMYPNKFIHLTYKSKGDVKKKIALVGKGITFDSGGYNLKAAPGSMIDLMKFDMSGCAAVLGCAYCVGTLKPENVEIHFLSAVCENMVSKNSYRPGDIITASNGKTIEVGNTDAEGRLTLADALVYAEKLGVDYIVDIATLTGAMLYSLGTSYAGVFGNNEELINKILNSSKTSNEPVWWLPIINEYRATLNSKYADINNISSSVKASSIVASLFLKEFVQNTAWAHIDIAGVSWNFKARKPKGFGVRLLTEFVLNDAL

inhibition, inactive:
COc1ccc(/C=C2\SC(=O)N(CCn3cnnn3)C2=O)cc1 -2.01%
O=C(CN1CCN(Cc2ccc(F)cc2Cl)C1=O)NCCc1ccccc1 8.72%
CC1CCCN(c2nc(NCc3ccco3)nc(N)c2[N+](=O)[O-])C1 (stereo not drawn) -3.16%
CCCC(=O)Nc1nnc(-c2ccco2)s1 -4.22%
O=C(CCc1nc2ccccc2[nH]c1=O)OCC(=O)c1cccc2ccccc12 -3.73%
Cc1[nH]nc2c1C(c1ccco1)C(C#N)=C(N)O2 (stereo not drawn) 6.22%
CCCc1[nH]nc2c1C(/C(C)=C/c1ccccc1)C(C#N)=C(N)O2 (stereo not drawn) 6.81%
C/C(=C\c1ccco1)C1C(C#N)=C(N)OC2=C1C(=O)CC(C)(C)C2 (stereo not drawn) 5.9%
Cc1ccc(SCc2[nH]nc3c2C(c2ccco2)C(C#N)=C(N)O3)cc1 (stereo not drawn) 44.8%
COc1cc(C(=O)NCC(c2cccnc2)N2CCN(c3ccc(F)cc3)CC2)cc(OC)c1OC (stereo not drawn) -0.25%
COc1ccc(CNC(=O)CN(Cc2ccccc2)S(=O)(=O)c2ccc(Cl)cc2)cc1 -4.99%
O=C(c1ccc2c(c1)OCO2)C1CCCN(C(=O)C2CCOCC2)C1 (stereo not drawn) -3.38%
COCCCNC(NC(=O)c1ccc(Br)cc1)C(Cl)(Cl)Cl (stereo not drawn) 0.25%
NC(=O)[C@@H]1CC2(CC(c3cccc(NC(=O)[C@H]4CCC(=O)N4)c3)=NO2)CN1C(=O)c1ccc(Cl)cc1 (stereo partly drawn) 11.6%
COc1ccccc1NC(=O)NCc1nc(-c2ccc(C(F)(F)F)cc2)no1 0.03%
COc1cc(OC)cc(C(=O)Nc2ccc([N+](=O)[O-])cn2)c1 1.24%
CN(C)c1ccc(C(=O)Nc2nnc(C3=COCCO3)o2)cc1 3.73%
C=CCOc1ccc(NC(=O)C2CC(=O)N(C(C)C)C2)cc1 (stereo not drawn) 27.3%
CCOc1ccc(NC(=O)C2CC(=O)N(C(C)C)C2)cc1 (stereo not drawn) 43.2%
CCOC(=O)c1c(C)n(C)c2ccc(OC(=O)c3ccc([N+](=O)[O-])cc3)cc12 -6.49%
CCCc1cc(=O)[nH]c(Nc2ccc(Cl)cc2)n1 1.52%
COc1ccc(Cc2nnc(Nc3ccc(Cl)cc3)[nH]c2=O)cc1 -7.25%
COc1ccc(NC(=O)C2CCC(C)(C(=O)O)C2(C)C)cc1 (stereo not drawn) 14.3%
CC1(C(=O)O)CCC(C(=O)Nc2ccccc2)C1(C)C (stereo not drawn) 1.51%
COc1cccc(NC(=O)c2ccc(NC(C)=O)cc2)c1 10.5%
COc1ccc2cc(CCNC(=O)C(C)C)c(=O)[nH]c2c1 9.03%
COc1ccc(NC(=O)CN2CCC(C)CC2)cc1 32.1%
CSc1ccc(Cl)c(C(=O)NCc2ccco2)c1 14.1%
CCCNC(=O)COC(=O)c1cc(SC)ccc1Cl 6.08%
Cc1ccc(N=Cc2cc(C)n(C3CCCC3)c2C)cc1 3.83%
O=C(Nc1cc(F)cc(F)c1)c1ccc(NCCc2ccccc2)c([N+](=O)[O-])c1 5.14%
C=CCOC(=O)C1=C(C)Nc2[nH]c(=O)[nH]c(=O)c2C1c1ccccc1 (stereo not drawn) 16.9%
COc1ccc(Nc2nc3[nH]c(=O)cc(O)c3s2)cc1 23.2%
N#C/C(=C/c1cn(CC(=O)O)c2ccccc12)C(=O)NCc1ccccc1 21.3%
N#C/C(=C/c1cn(CC(=O)O)c2ccccc12)C(=O)Nc1ccccc1 10.1%
Cc1cc2cc(C)c3nnc(SCC(=O)Nc4ccc(S(=O)(=O)N5CCCCC5)cc4)n3c2cc1C -1.16%
O=C(CCN1C(=O)c2ccccc2C1=O)Nc1cccc(S(=O)(=O)NC2=NCCC2)c1 22.4%
COC(=O)c1ccc(C(=S)N2CCCCC2)cc1 3.47%
CCOc1ccc(NC(=O)c2ccc(NCC(=O)N3CCCCCC3)cc2)cc1 -2.72%
Cn1c(=O)c2c(nc(Br)n2Cc2ccccc2Cl)n(C)c1=O 0.26%
Cc1ncc([N+](=O)[O-])n1Cc1ccccc1F 10.8%
O=C(c1ccco1)N1CCN(C(=O)c2ccccc2[N+](=O)[O-])CC1 4.98%
O=C(c1ccc([N+](=O)[O-])cc1)N1CCN(C(=O)c2ccco2)CC1 2.53%
CC(=O)Nc1ccccc1NC(=O)C/C(C)=N/NC(=O)c1ccncc1 7.62%
N#C/C(=N\Nc1ccc(Cl)cc1)C(=O)c1ccsc1 4.01%
CCC(C)NC(=O)c1ccc2c(SCC(=O)O)c3c(nc2c1)CCCC3 (stereo not drawn) 25.2%
COc1cc(NC(=O)c2ccc3c(SCC(=O)O)c4c(nc3c2)CCCC4)cc(OC)c1OC 8.1%
CCCCNC(=O)c1ccc2c(SCC(=O)O)c3c(nc2c1)CCCC3 45.8%
CC(C)CCNC(=O)c1ccc2c(SCC(=O)O)c3c(nc2c1)CCC3 7.01%
O=C(Nc1ccc(Cl)cc1)c1cc(S(=O)(=O)N2CCOCC2)cs1 1.6%
Cc1ccc(C)c(S(=O)(=O)N2CCN(C(=O)c3cnccn3)CC2)c1 6.85%
CC1=NNC(=O)C1CC(=O)N/N=C/c1sccc1C (stereo not drawn) 9.78%
CC1=NNC(=O)C1CCC(=O)N/N=C/c1ccc(C)cc1 (stereo not drawn) 5.32%
CC1=NNC(=O)C1CCC(=O)N/N=C/c1ccc(Cl)cc1Cl (stereo not drawn) 11.1%
CC1=NNC(=O)C1CCC(=O)N/N=C/c1c(Cl)cccc1Cl (stereo not drawn) -1.12%
CC1=NNC(=O)C1CCC(=O)N/N=C/c1ccccc1 (stereo not drawn) -4.86%
O=C1CC(CC(=O)N/N=C/c2ccccc2[N+](=O)[O-])=NN1 56.8%
CCCCCC(=O)N/N=C/c1ccccc1[N+](=O)[O-] 36.9%
O=C(Cc1c(F)cccc1Cl)Nc1cc(S(=O)(=O)N2CCCCC2)ccc1N1CCOCC1 10.3%
COc1cccc(Nc2cc(C)nc3nc(C)nn23)c1 1.55%
Cc1cc(C)c(NC(=O)CCCOC(=O)C2=COCCO2)c(C)c1 12.3%
O=C(NCc1ccco1)C(c1ccccc1)N(Cc1cccnc1)C(=O)Cn1nnc2ccccc21 (stereo not drawn) 2.12%
CCOC(=O)N1CCC(NC(=O)c2cc(S(=O)(=O)N3CCOCC3)ccc2F)CC1 -2.28%
O=C(Nc1ccc(F)c(F)c1)c1cnc(-c2ccccc2)nc1-c1ccccc1 6.48%
COc1ccccc1NC(=S)NCCc1c[nH]c2ccccc12 1.87%
CC1(C)CC2CC(C)(CN2Cc2c(O)ccc3ccccc23)C1 (stereo not drawn) -1.68%
CC1C(=O)NN=C1C(=O)N/N=C/c1ccco1 (stereo not drawn) 5.8%
O=C(CCC(=O)N/N=C/c1ccco1)N/N=C/c1ccco1 6.28%
CCc1cc2cc(OC)ccc2nc1SCC(=O)NNC(=O)c1ccco1 -4.39%
COc1ccc2cc(C)c3nnc(SCC(=O)Nc4cc(OC)c(OC)cc4C(=O)O)n3c2c1 3.81%
CCOC(=O)CC(=O)CSc1nc2ccc(OC)cc2cc1C -7.77%
COc1ccc(OC)c(NC(=O)CSc2nc3ccccc3cc2Cc2ccccc2)c1 -12.8%
CC(C)CN(CC(C)C)S(=O)(=O)N1CCC(C(=O)NCc2ccc3c(c2)OCO3)CC1 -3.17%
Cc1ccc(-n2cccc2/C=C2/C(=N)N3C(=NC2=O)SN=C3S(C)(=O)=O)cc1 26.3%
N=C1/C(=C\c2ccc(-c3ccc(C(=O)O)cc3)o2)C(=O)N=C2SC=C(c3ccccc3)N12 23.3%
CC(C)S(=O)(=O)C1=NSC2=NC(=O)/C(=C\c3ccc(-c4cccc(C(=O)O)c4)o3)C(=N)N21 46.5%
CS(=O)(=O)C1=NSC2=NC(=O)/C(=C\c3ccc(-c4ccccc4)o3)C(=N)N21 55.5%
Cc1ccc(-n2nc(C)c3c2OC(N)=C(C#N)C3c2ccncc2)cc1 (stereo not drawn) 21.6%
Cc1cc(C(=O)NC2CCCCC2)on1 13.6%
O=C(COC(=O)c1cncc(Br)c1)NCc1ccccc1 -0.29%
C/C(=N/O)c1no[n+]([O-])c1/C(C)=N\O 4.25%
COC(=O)CSc1nc2cc(Cl)ccc2c(=O)n1C1CCCC1 -2.31%
Cc1c(N=C(N)/N=C(\N)Nc2ccc(Br)cc2)c(=O)n(-c2ccccc2)n1C -11.5%
CC1CCCCN1S(=O)(=O)c1ccc(N(C(=O)c2cnccn2)C(C(=O)NC2CCCCC2)c2cccs2)cc1 (stereo not drawn) -5%
CC(C)C(=O)c1cc2c(cc1NC(=O)c1cccs1)OCCO2 2.83%
CC(OC(=O)c1cc2c(ccc3ccccc32)oc1=O)c1nc2ccccc2s1 (stereo not drawn) -3.25%
Cc1cc(NCc2ccc3c(c2)OCO3)n2nc(C)nc2n1 -0.05%
COc1cccc(-c2nnn(CC(=O)NC3CCCC3)n2)c1OC 13.1%
COc1cccc(-c2nnn(CC(=O)Nc3ccc(C)cc3C)n2)c1OC -10%
CC(=O)c1cc(CN2CCN(CC=C(C)C)C(CCO)C2)cs1 (stereo not drawn) -1.16%
CC1(C)CC(C#N)(N2CCOCC2)CCO1 (stereo not drawn) -15.2%
COc1cccc2c(SCC(=O)N/N=C/c3ccc(O)cc3O)cc(C)nc12 16.9%
COc1cccc2c(SCC(=O)N/N=C/c3ccccc3)cc(C)nc12 2.63%
